# Laboratory results: PubChem BioAssay (NCATS)
# Results filed as inconclusive are left out. Where a call stands in place of a potency, no number is given. Activity calls are given as the source filed them. Unless noted, calls follow the shape of the full dose curve.
# Key:
# [1] = Cytotoxicity counterscreen for inhibitors of SARS-CoV-2 cell entry (AID 1645845); details: outcome: dose series up to 57.1 µM unless noted; also: nearly all actives have a fitted effect of over 50% in size; also: potency is read from the fitted curve at half-maximal effect
# Procedure, shortened: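 Expi293F/hACE2 cells seeded overnight; cpd pin-transferred in DMSO, 1 h preincubation, + media, 48 h 37 C 5% CO2; ATPLite 1step luminescence; normalized to cells and no cells.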
# [2] = Primary qHTS to identify inhibitors of SARS-CoV-2 cell entry (AID 1645846); details: SARS-CoV-2 pseudovirus cell entry assay, luminescence; activity change, negative = inhibition: at 57.1 µM (top of the series) unless noted; also: nearly all actives have a fitted effect of over 45% in size; also: potency is read from the fitted curve at half-maximal effect
# Procedure, shortened: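 HEK293 cells stably expressing human ACE2, pre-treated 1 h with compound, then infected with MLV particles pseudotyped with Wuhan-Hu-1 spike (C-terminal 19-aa truncation). Luciferase luminescence after 48 h at 37 °C, normalised to spike PP and bald PP.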
# [3] = VSVG counterscreen qHTS to identify inhibitors of SARS-CoV-2 cell entry (AID 1645847); also: nearly all actives have a fitted effect of over 65% in size; also: potency is read from the fitted curve at half-maximal effect
# Procedure, shortened: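 HEK293-ACE2 cells (Expi293F, human ACE2) pretreated 1 h with compound, then infected with MLV-based VSV-G pseudotyped particles for 48 h at 37 C; luciferase luminescence normalized to VSV-G PP and bald PP wells.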
# [4] = target: Nuclear receptor subfamily 1 group I member 3 (Homo sapiens) (UniProt Q14994); assay: Primary qHTS for antagonist of constitutive androstane receptor (CAR) against the NCATS DSHEA and TCM libraries (AID 1794836; active = well fitted curve in the direction sought with a large enough effect)
# Chain of Nuclear receptor subfamily 1 group I member 3 (Homo sapiens) (Q14994 whole entry, looked up): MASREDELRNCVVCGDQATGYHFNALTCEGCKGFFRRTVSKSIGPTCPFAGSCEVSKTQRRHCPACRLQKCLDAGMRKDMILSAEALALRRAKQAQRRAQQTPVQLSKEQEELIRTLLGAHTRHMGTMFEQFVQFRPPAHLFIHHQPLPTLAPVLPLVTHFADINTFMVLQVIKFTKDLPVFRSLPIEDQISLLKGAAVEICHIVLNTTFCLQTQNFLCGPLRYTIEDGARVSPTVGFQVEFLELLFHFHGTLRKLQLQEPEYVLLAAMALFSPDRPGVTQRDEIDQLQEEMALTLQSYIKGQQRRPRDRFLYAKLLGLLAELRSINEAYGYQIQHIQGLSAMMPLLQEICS
# Procedure, shortened: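 HepG2 cells stably carrying hCAR and a CYP2B6 luciferase reporter (2,500 cells/well) attached for 5 h, then received compounds with 48 uM CITCO for 24 h at 37C. ONE-Glo luminescence read antagonism; CellTiter-Fluor (405/540 nm) gave viability.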
# [5] = KB-8-5-11 P-gp reporter qHTS against the NCATS DSHEA and TCM libraries (AID 1919977; active = well fitted curve in the direction sought with a large enough effect)
# Procedure, shortened: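 P-gp-overexpressing KB-8-5-11 cells were screened in colchicine-free medium at 500 cells/well, as a titration series. Cells were exposed for 72 h at 37C. Viability was read by CellTiter-Glo luminescence after 30 min at room temperature.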
smiles,measurement,setting,value
C=C1C[C@H]2C=Nc3cc(OCCCOc4cc5c(cc4OC)C(=O)N4CC(=C)C[C@H]4C=N5)c(OC)cc3C(=O)N2C1,Potency,[1],inactive
same,"activity change, negative = inhibition",[2],-62%
same,Potency,[3],0.0014 µM (active)
O=C(NOCCO)c1ccc2cncn2c1Nc1ccc(I)cc1F,Potency,[1],inactive
same,"activity change, negative = inhibition",[2],-11.2%
CCn1c(=O)c(-c2ccc(Cl)cc2Cl)cc2cnc(Nc3ccc(N4CCNCC4)c(F)c3)nc21,Potency,[1],inactive
same,Potency,[2],inactive
COc1ccc(C(=O)C2CCN(CC(=O)N(Cc3nc4c(c(=O)[nH]3)COCC4)CC3CC3)CC2)cc1,Potency,[1],inactive
same,"activity change, negative = inhibition",[2],-20.6%
same,Potency,[3],8.57 µM (active)
CCCCC[C@H](O)/C=C/[C@H]1[C@H](O)CC(=O)[C@@H]1CCCCCCC(=O)O,Potency,[1],inactive
same,"activity change, negative = inhibition",[2],-2.28%
CNC(=O)[C@H]1O[C@@H](n2cnc3c(NCc4cccc(I)c4)nc(Cl)nc32)[C@H](O)[C@@H]1O,Potency,[1],inactive
same,Potency,[2],inactive
C/C=C1\NC(=O)[C@H]2CSSCC/C=C\[C@H](CC(=O)N[C@H](C(C)C)C(=O)N2)OC(=O)[C@H](C(C)C)NC1=O,Potency,[1],6.31 µM (active)
same,Potency,[2],7.08 µM (active)
CCS(=O)(=O)N1CCC(C(C)n2c(C)c(C(=O)NCc3c(OC)cc(C)[nH]c3=O)c3ccccc32)CC1 (stereo not given),Potency,[1],inactive
same,"activity change, negative = inhibition",[2],-8.61%
O=C(O)C1=CO[C@@H](O[C@@H]2O[C@H](CO)[C@@H](O)[C@H](O)[C@H]2O)[C@@H]2C(CO)=CC[C@H]12,Potency,[1],inactive
same,Potency,[2],inactive
OCc1ccccc1O[C@@H]1O[C@H](CO)[C@@H](O)[C@H](O)[C@H]1O,Potency,[1],inactive
same,"activity change, negative = inhibition",[2],-12.3%
COC1CCC(N2C(=O)CNc3ncc(-c4ccc(C(C)(C)O)nc4)nc32)CC1 (stereo not given),Potency,[1],7.94 µM (active)
same,Potency,[2],15.8 µM (active)
NS(=O)(=O)c1ccc(Cc2c(-c3cccc(-c4ccccc4)c3)nn(-c3nc(C(=O)O)cs3)c2CC2CC2)cc1,Potency,[1],inactive
same,"activity change, negative = inhibition",[2],-32.8%
same,Potency,[3],8.57 µM (active)
O=C(Nc1cccnc1)c1cc(-c2ccnc(F)c2)ccc1OCc1ccccc1,Potency,[1],inactive
same,"activity change, negative = inhibition",[2],-5.26%
same,Potency,[3],inactive
CCN(CCCOc1ccc2c(Nc3cc(CC(=O)Nc4cccc(F)c4)[nH]n3)ncnc2c1)CCOP(=O)(O)O,Potency,[1],inactive
same,"activity change, negative = inhibition",[2],-62.3%
same,Potency,[3],0.0764 µM (active)
CC1=C(/C=C/C(C)=C/C=C/C(C)=C/C=C/C=C(C)/C=C/C=C(C)/C=C/C2=C(C)CCCC2(C)C)C(C)(C)CCC1,Potency,[1],inactive
same,"activity change, negative = inhibition",[2],-16.6%
same,Potency,[4],inactive
same,Potency,[5],inactive
Cc1cc(C)c(S(=O)(=O)N(CCc2cccc(Br)c2)Cc2ccc(-c3cccc(S(C)(=O)=O)c3)cc2)c(C)c1,Potency,[1],inactive
same,"activity change, negative = inhibition",[2],-5.91%
CC1(N)CCN(c2cccnc2NC(=O)c2nc(-c3ncccc3C(F)(F)F)cnc2N)CC1,Potency,[1],inactive
same,Potency,[2],14.1 µM (active)
CC(C)(NS(=O)(=O)c1ccc2c(Cl)cnc(N=C(N)N)c2c1)C(=O)O,Potency,[1],inactive
same,"activity change, negative = inhibition",[2],0.398%
CC(=O)N1CCN(CCOc2ccc(C3CCN(C4=Nn5c(nnc5C(F)(F)F)CC4)CC3)cc2)CC1,Potency,[1],inactive
same,"activity change, negative = inhibition",[2],-91.8%
same,Potency,[3],19.2 µM (active)
C[C@H]1COCCN1c1cc(C2(S(=O)(=O)C3CC3)CC2)nc(-c2ccc(NC(=S)NCCO)cc2)n1,Potency,[1],inactive
same,"activity change, negative = inhibition",[2],-79.3%
same,Potency,[3],0.304 µM (active)
C[C@H]1Oc2cc(cnc2N)-c2c(nn(C)c2C#N)CN(C)C(=O)c2ccc(F)cc21,Potency,[1],inactive
same,"activity change, negative = inhibition",[2],-7.26%
N#C/C(=C(/N)Sc1ccc(N)cc1)c1ccccc1C(F)(F)F,Potency,[1],inactive
same,"activity change, negative = inhibition",[2],-16.8%
Cc1nc(-c2cccnc2)sc1C(=O)Nc1ccccc1-c1cn2c(CN3CCOCC3)csc2n1,Potency,[1],inactive
same,Potency,[2],inactive
C[C@@H]1C(=O)OC2[C@H](O)[C@]34[C@H]5C[C@@H](C(C)(C)C)[C@]36[C@@H](OC(=O)[C@@H]6O)O[C@@]4(C(=O)O5)[C@]21O (stereo not given in full),Potency,[1],inactive
same,"activity change, negative = inhibition",[2],-20.5%
CN[C@@H](C)C(=O)N[C@H](C(=O)N1CCC[C@H]1C(=O)Nc1sc(-c2ncco2)nc1-c1ccccc1)C1CCCCC1,Potency,[1],inactive
same,Potency,[2],inactive
Cn1cc(-c2ccc3c(c2)CCN3C(=O)Cc2cccc(C(F)(F)F)c2)c2c(N)ncnc21,Potency,[1],inactive
same,"activity change, negative = inhibition",[2],3.56%
Cc1c(NC(=O)c2cc3c(s2)CCCC3)cccc1-c1cn(C)c(=O)c(Nc2ccc(C3C(=O)N(C)CCN3C)cc2)n1 (stereo not given),Potency,[1],inactive
same,Potency,[2],inactive
CC1(C)CN(C(=O)c2ccc(-c3cccc4nc(NC(=O)C5CC5)nn34)cc2)C1,Potency,[1],inactive
same,"activity change, negative = inhibition",[2],-61.8%
